Eight molecules from PubChem BioAssay (Tox21) can be followed below.

Inconclusive results are not listed. Unmarked numbers belong to inactive results. Active and inactive are the calls of the source. Unless noted, calls come from the whole dose curve; as a rule, active = well fitted curve in the direction sought with a large enough effect in the repeat runs; inconclusive = weak or mixed curves; inactive = no such curve, though single readings can be large; an effect the other way counts as inactive or inconclusive.

Assay [1] in a line: qHTS assay to identify small molecule antagonists of the retinoid acid receptor (RAR) signaling pathway - cell viability counter screen (AID 1159551). Note: nearly all actives have a fitted effect of over 35% in size. Note: potency is the fitted concentration of half-maximal effect. Put shortly:
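Cytotoxicity counter screen: ATP content quantified by CellTiter-Glo luminescence in C3RL4 cells treated 6 hr at 37 C with compound and retinol (1 uM final). Cells plated at 1,000/well and cultured overnight before dosing.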
On the technique in general: qHTS replaces the single test concentration by a dilution series.

Assay [2] is described as follows: qHTS assay to identify small molecule antagonists of the retinoic acid receptor (RAR) signaling pathway (AID 1159552; note: nearly all actives have a fitted effect of over 50% in size; note: potency is the fitted concentration of half-maximal effect). The gist of the method: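 Retinol signaling pathway inhibitors screened in C3RL4 RARE-luciferase reporter cells seeded overnight at 37 C, then compounds added with 1 uM (final) retinol as pathway substrate. After 6 hr at 37 C, luciferase luminescence read after 30 min at room temperature.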

Assay [3] is described as follows: qHTS assay to identify small molecule agonists of the retinoic acid receptor (RAR) signaling pathway (AID 1159553). Note: potency is the fitted concentration of half-maximal effect. Put shortly: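 Luminescence was measured 30 min after luciferase reagent addition at room temperature. Before that, C3RL4 reporter cells (1,000 per well, plated overnight) were treated with compound for 6 hr at 37 C and 5% CO2.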
Assay [4] is described as follows: qHTS assay to identify small molecule antagonists of the estrogen related receptor (ERR) signaling pathway from Tox21 library - cell viability counter screen (AID 1224834). Note: nearly all actives have a fitted effect of over 30% in size. Note: potency is the fitted concentration of half-maximal effect. Put shortly: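 CellTiter-Fluor fluorescence, read after 30 min at 37 C, measures viability of ERR cells. Cells plated at 2,000/well and incubated 6 h before pin-tool compound addition, then exposed 17.5 hours at 37 C.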

Assay [5] has as its target Luciferin 4-monooxygenase (Photinus pyralis) (UniProt P08659). The assay is described as follows: qHTS assay to identify small molecule inhibitors of firefly luciferase (AID 1224835). Note: series mostly up to about 120 µM; nearly all actives have a fitted effect of over 25% in size. The gist of the method:
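Inhibition of purified Photinus luciferase is measured by luminescence. Substrate levels (D-luciferin, ATP) sit at their KM values. Each compound is tested in a concentration series.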

Assay [6] in a line: qHTS assay to identify small molecule antagonists of the estrogen related receptor signaling pathway with the pleiotropic PPARgamma coactivator (PGC) from Tox21 10K library - cell viability counter screen (AID 1224840; active = well fitted cell-killing curve with a large enough effect in the repeat runs, not every such curve was filed as active; note: nearly all actives have a fitted effect of over 40% in size; note: potency is the fitted concentration of half-maximal effect). Put shortly: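 Counter-screen for cytotoxicity: after 17.5 h compound exposure at 37 C, CellTiter-Fluor reagent added to PGC/ERR cells for 30 min and fluorescence read. Cells were seeded at 2,000 per well 6 h before dosing.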

A short description of assay [7]: qHTS assay to identify small molecule antagonists of the estrogen related receptor signaling pathway with the pleiotropic PPARgamma coactivator (PGC) from Tox21 10K library (AID 1224841; call rule not given here; note: actives are mostly falling curves and most rising ones were filed inactive; nearly all actives have a fitted effect of over 50% in size; note: potency is the fitted concentration of half-maximal effect). Put shortly: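 Luminescence (One-Glo, 30 min at room temperature) after 18 h compound treatment at 37 C of PGC/ERR reporter cells plated at 2,000 cells/well and settled 6 h beforehand.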

The nature of assay [8]: qHTS assay to identify small molecule agonists of the estrogen related receptor signaling pathway with the pleiotropic PPARgamma coactivator (PGC) from Tox21 10K library (AID 1224842). Note: nearly all actives have a fitted effect of over 15% in size. The gist of the method:
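Luminescence from One-Glo (30 min, room temperature) measured after PGC/ERR cells had 18 h at 37 C with pinned compound (23 nL in DMSO). Cells had been seeded at 2,000 per well and pre-incubated 6 h.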

The target in assay [9] is Thyrotropin receptor (Homo sapiens) (UniProt P16473). Put plainly: qHTS assay to identify small molecule agonists of the thyroid stimulating hormone receptor (TSHR) signaling pathway (AID 1224843; calls by dose curve; note: nearly all actives have a fitted effect of over 45% in size; note: potency is the fitted concentration of half-maximal effect). The gist of the method:
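A cell-based cAMP HTRF format was run in TSHR-transfected HEK293 cells, 800 per well. Treatment: 30 min, room temperature. Detection: 1 h with labelled cAMP and anti-cAMP cryptate. Concentration-response over 15 points, three replicates.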

The nature of assay [10]: qHTS assay to identify small molecule agonists of the hypoxia (HIF-1) signaling pathway - cell viability counter screen (AID 1224844; calls by dose curve; note: nearly all actives have a fitted effect of over 50% in size; note: potency is the fitted concentration of half-maximal effect). Put shortly:
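Cytotoxicity measured by CellTiter-Glo ATP luminescence in the wells also read for beta-lactamase signal. Cells were HRE-bla ME-180 (2,000/well, 0.5% dialyzed FBS), exposed to compounds for 17 h at 37C.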

A short description of assay [11]: qHTS assay to identify small molecule agonists of the constitutive androstane receptor (CAR) signaling pathway - cell viability counter screen (AID 1224836). Note: nearly all actives have a fitted effect of over 45% in size. Note: potency is the fitted concentration of half-maximal effect. The gist of the method:
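HepG2 cells stably carrying hCAR and a CYP2B6-2.2kb reporter; 15-concentration compounds plus PK11195 (final 0.75 uM), 23 hr at 37 C/5% CO2. Viability read by CellTiter-Fluor fluorescence.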

The nature of assay [12]: qHTS assay to identify small molecule antagonists of the constitutive androstane receptor (CAR) signaling pathway - cell viability counter screen (AID 1224837). Note: nearly all actives have a fitted effect of over 45% in size. Note: potency is the fitted concentration of half-maximal effect. Put shortly:
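Cytotoxicity counter-screen: CellTiter-Fluor fluorescence after 23 h compound exposure (15-point qHTS) in double-stable HepG2-CYP2B6-hCAR cells, with 50 nM CITCO added.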

Assay [13] has as its target Nuclear receptor subfamily 1 group I member 3 (Homo sapiens) (UniProt Q14994). The assay is described as follows: qHTS assay to identify small molecule antagonists of the constitutive androstane receptor (CAR) signaling pathway (AID 1224838).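 Note: HepG2 cells stably expressing hCAR with CYP2B6 luciferase reporter stimulated by CITCO; nearly all actives have a fitted effect of over 40% in size.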 Put shortly: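 Antagonism measured as luciferase signal (ONE-Glo, 30 min, room temperature) in CAR-stimulated cells: HepG2-CYP2B6-hCAR double-stable line exposed 24 hr at 37 C to compound in a 15-point series plus 50 nM CITCO.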

Assay [14] has the same target. The assay is described as follows: qHTS assay to identify small molecule agonists of the constitutive androstane receptor (CAR) signaling pathway (AID 1224839).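 Note: HepG2 cells stably carrying human CAR and a CYP2B6 luciferase reporter; series mostly up to about 92 µM; nearly all actives have a fitted effect of over 15% in size.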 Put shortly:
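HepG2 cells stably co-transfected with hCAR and a CYP2B6-2.2kb luciferase reporter; compounds at 15 concentrations with 0.75 uM PK11195 present. After 24 hr at 37 C, luciferase read by ONE-Glo luminescence.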

Chain of Nuclear receptor subfamily 1 group I member 3 (Homo sapiens) (Q14994 whole entry, looked up): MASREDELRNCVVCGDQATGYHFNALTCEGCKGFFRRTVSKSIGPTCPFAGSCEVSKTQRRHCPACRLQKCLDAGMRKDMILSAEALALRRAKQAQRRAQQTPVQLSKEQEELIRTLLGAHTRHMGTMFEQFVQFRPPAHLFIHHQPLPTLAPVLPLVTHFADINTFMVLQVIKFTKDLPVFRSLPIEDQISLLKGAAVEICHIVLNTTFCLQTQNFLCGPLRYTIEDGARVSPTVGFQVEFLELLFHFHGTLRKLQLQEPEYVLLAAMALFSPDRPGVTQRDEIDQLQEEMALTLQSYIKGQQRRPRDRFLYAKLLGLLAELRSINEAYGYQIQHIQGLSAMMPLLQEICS
Chain of Luciferin 4-monooxygenase (Photinus pyralis) (P08659 whole entry, looked up): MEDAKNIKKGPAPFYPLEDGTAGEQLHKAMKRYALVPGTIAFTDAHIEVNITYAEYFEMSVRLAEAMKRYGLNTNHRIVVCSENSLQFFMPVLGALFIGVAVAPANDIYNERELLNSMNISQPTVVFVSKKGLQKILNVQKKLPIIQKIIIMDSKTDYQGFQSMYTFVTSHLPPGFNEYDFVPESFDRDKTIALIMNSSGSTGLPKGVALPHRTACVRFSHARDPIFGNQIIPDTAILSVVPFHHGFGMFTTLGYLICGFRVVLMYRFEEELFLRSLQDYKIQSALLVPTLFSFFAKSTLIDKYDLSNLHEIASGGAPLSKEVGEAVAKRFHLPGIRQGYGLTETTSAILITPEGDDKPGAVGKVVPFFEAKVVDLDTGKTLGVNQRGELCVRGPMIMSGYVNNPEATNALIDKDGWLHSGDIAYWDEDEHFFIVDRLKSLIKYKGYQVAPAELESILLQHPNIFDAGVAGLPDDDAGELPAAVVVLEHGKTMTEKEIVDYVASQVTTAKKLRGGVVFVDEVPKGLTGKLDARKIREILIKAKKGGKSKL
Chain of Thyrotropin receptor (Homo sapiens) (P16473 whole entry, looked up): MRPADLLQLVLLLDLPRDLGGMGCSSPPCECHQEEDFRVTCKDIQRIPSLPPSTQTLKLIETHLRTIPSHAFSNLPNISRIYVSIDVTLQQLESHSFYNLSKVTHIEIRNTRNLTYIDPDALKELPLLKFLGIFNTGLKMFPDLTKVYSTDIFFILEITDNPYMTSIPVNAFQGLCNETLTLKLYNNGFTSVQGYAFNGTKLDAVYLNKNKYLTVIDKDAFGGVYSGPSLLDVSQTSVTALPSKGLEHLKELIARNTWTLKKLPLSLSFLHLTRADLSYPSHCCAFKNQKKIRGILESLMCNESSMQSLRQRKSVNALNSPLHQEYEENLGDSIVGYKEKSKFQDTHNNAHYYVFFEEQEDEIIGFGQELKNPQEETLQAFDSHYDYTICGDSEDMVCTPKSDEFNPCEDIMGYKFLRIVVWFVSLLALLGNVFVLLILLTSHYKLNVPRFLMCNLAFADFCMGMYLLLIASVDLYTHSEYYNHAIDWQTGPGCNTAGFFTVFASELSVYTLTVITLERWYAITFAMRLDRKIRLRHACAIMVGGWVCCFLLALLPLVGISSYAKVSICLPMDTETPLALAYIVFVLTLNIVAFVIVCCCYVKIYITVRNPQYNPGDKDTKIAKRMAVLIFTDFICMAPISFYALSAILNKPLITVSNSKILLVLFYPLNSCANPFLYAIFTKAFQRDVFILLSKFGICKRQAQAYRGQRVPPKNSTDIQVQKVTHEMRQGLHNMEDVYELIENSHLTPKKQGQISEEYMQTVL

As for `C[n+]1ccn(Cc2ccccc2)c1`, the Potency result in assay [1], in [2], in [3], in assay [4], in assay [5] and in [6] was “inactive” in each case. For the same molecule, the Potency result in assay [7], in assay [8], in [9] and in [10] was “inactive” in each case.
As to `Cc1ccc(-n2nc(C(C)(C)C)cc2NC(=O)Nc2ccc(OCCN3CCOCC3)c3ccccc23)cc1`, the Potency entry in assay [1], in assay [2], in assay [5], in assay [11], in assay [12] and in assay [13] was “inactive” throughout. Moreover, the Potency result in assay [6] and in [8] was “inactive” in each case. Moreover, the Potency in assay [3] was 18.8 µM (active).
Consider `NC(=O)NS(=O)(=O)c1ccc(N)cc1`, for which the Potency entry in assay [1], in assay [2], in assay [3], in assay [5], in assay [11] and in assay [12] was “inactive” throughout. For the same molecule, the Potency entry in assay [13], in [14], in assay [6], in assay [9] and in assay [10] was “inactive” throughout.
As to `CCCCCCCCCCC=O`, the Potency entry in [1], in [2], in assay [3], in assay [5], in assay [11] and in [12] was “inactive” in each case. The Potency result in assay [6], in assay [8], in assay [9] and in assay [10] was “inactive” each time.
With `C=CC(=O)OCC(CO)(COCC(COC(=O)C=C)(COC(=O)C=C)COC(=O)C=C)COC(=O)C=C`, the Potency in [1] is 53.8 µM (active); in assay [2], 7.6 µM (active); in assay [3], 0.957 µM (active); in assay [4], 4.8 µM (active); in [11] it was 6.78 µM (active); in [12], 6.04 µM (active). In addition, the Potency in assay [6] was 3.4 µM (active); in [9], 6.04 µM (active); in assay [10], 2.16 µM (active). Also, the Potency result in assay [5] and in assay [14] was “inactive” in each case.
Take `CCCCCOc1ccccc1/C(=C\SC)n1ccnc1`: the Potency entry in assay [1], in assay [2], in assay [5], in assay [11], in assay [12] and in assay [6] was “inactive” in each case. In addition, in [8], the Potency result was “inactive”. For the same molecule, the Potency in assay [3] is 33.5 µM (active); in assay [4], 29.8 µM (active); in assay [7], 15 µM (active); in assay [9], 21.1 µM (active); in assay [10], 21.3 µM (active).
With `CC1=NC(C)OC1C` (stereo not given), the Potency entry in [1], in [2], in assay [3], in assay [4], in [5] and in assay [11] was “inactive” in each case. In addition, the Potency entry in [12], in assay [14], in [6], in assay [9] and in assay [10] was “inactive” throughout.
With `CO[Si](CCCNc1ccccc1)(OC)OC`, the Potency entry in [1], in assay [2], in assay [3], in assay [5], in [11] and in assay [12] was “inactive” in each case. Further, the Potency entry in assay [13], in assay [14], in [6], in assay [9] and in assay [10] was “inactive” each time.
